The campaign covered roughly 5,500 compounds. About 2,000 (36%) were called active. About 18% were inconclusive and are not listed. Rule as the data show it: active = normalized growth mostly below about 0.91 (no sharp cut-off); inconclusive = no clear call, values can overlap the other calls; inactive = mostly above about 0.92. Some of the results follow.
Assay: chemical genetic growth profiling, strain panel (AID 1159580);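 also: tested at 20 µM; growth read once vehicle control cultures reached saturation at 30 °C; 1 = growth at the plate median or of vehicle wells; lower values mean less growth of the strain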
Conditions: growth OD
[1] = S. cerevisiae deletion strains, locus YAL013W, strain DEP1, hits give low values
[2] = S. cerevisiae deletion strains, locus YBR229C, strain ROT2, hits give low values
[3] = S. cerevisiae deletion strains, locus YCL061C, strain MRC1, hits give low values
[4] = S. cerevisiae deletion strains, locus YDL101C, strain DUN1, hits give low values
[5] = S. cerevisiae deletion strains, locus YDR150W, strain NUM1, hits give low values
[6] = S. cerevisiae deletion strains, locus YEL061C, strain CIN8, hits give low values
[7] = S. cerevisiae deletion strains, locus YGR078C, strain PAC10, hits give low values
[8] = S. cerevisiae deletion strains, locus YHR030C, strain SLT2, hits give low values
[9] = S. cerevisiae deletion strains, locus YHR087W, strain rtc3, hits give low values
[10] = S. cerevisiae deletion strains, locus YJR043C, strain POL32, hits give low values
[11] = S. cerevisiae deletion strains, locus YJR075W, strain HOC1, hits give low values
[12] = S. cerevisiae deletion strains, locus YKL190W, strain CNB1, hits give low values
[13] = S. cerevisiae deletion strains, locus YLR039C, strain RIC1, hits give low values
[14] = S. cerevisiae deletion strains, locus YLR058C, strain SHM2 (second series), hits give low values
[15] = S. cerevisiae deletion strains, locus YLR085C, strain ARP6, hits give low values
[16] = S. cerevisiae deletion strains, locus YLR262C, strain YPT6, hits give low values
[17] = S. cerevisiae deletion strains, locus YML094W, strain GIM5, hits give low values
[18] = S. cerevisiae deletion strains, locus YMR219W, strain ESC1, hits give low values
[19] = S. cerevisiae deletion strains, locus YMR263W, strain SAP30, hits give low values
[20] = S. cerevisiae deletion strains, locus YNL153C, strain GIM3, hits give low values
[21] = S. cerevisiae deletion strains, locus YNL298W, strain CLA4 (second series), hits give low values
[22] = S. cerevisiae deletion strains, locus YNL322C, strain KRE1, hits give low values
[23] = S. cerevisiae deletion strains, locus YNR030W, strain Alg12, hits give low values
[24] = S. cerevisiae deletion strains, locus YOL006C, strain TOP1, hits give low values
[25] = S. cerevisiae deletion strains, locus YPL055C, strain LGE1, hits give low values
[26] = S. cerevisiae deletion strains, locus YPL241C, strain CIN2, hits give low values
[27] = S. cerevisiae deletion strains, locus YPR135W, strain CTF4, hits give low values
[28] = S. cerevisiae strains, strain wild type, hits give low values

Measured: normalized growth

Cc1noc(C)c1C(=O)N1CCN(c2ncc(C(F)(F)F)cc2Cl)CC1
inactive: [1] 0.994 | [2] 0.988 | [3] 0.993 | [4] 0.977 | [5] 0.897 | [6] 0.975 | [7] 0.994 | [8] 1.07 | [9] 0.975 | [10] 0.998 | [11] 0.972 | [12] 1 | [13] 0.995 | [14] 1 | [15] 0.982 | [16] 0.979 | [17] 0.968 | [18] 1 | [19] 1.01 | S. cerevisiae deletion strains, locus YNL128W, strain TEP1, hits give low values 0.99 | [20] 0.986 | [21] 1.02 | [22] 0.989 | [23] 0.97 | [24] 0.99 | [25] 0.933 | [26] 1.1 | [27] 0.942 | [28] 0.993

O=C(COc1ccc2c(c1)OCO2)N1CCN(c2ncc(C(F)(F)F)cc2Cl)CC1
inactive: [1] 0.993 | [2] 1 | [3] 0.983 | [4] 1.03 | [5] 0.997 | [6] 0.948 | [7] 0.996 | [9] 0.977 | S. cerevisiae deletion strains, locus YJL187C, strain SWE1, hits give low values 1 | [10] 1.03 | [11] 0.984 | [12] 0.963 | [13] 0.876 | [14] 0.998 | [16] 0.885 | [17] 0.964 | [18] 0.994 | [19] 1.01 | S. cerevisiae deletion strains, locus YMR307W, strain GAS1, hits give low values 0.791 | [20] 0.978 | [21] 0.944 | [22] 0.987 | [23] 0.92 | [24] 0.999 | [25] 1.03 | [26] 1.06 | [27] 0.802 | [28] 0.985
active: [8] 0.55 | [15] 0.7
